# Source: PubChem BioAssay AID588511 (Johns Hopkins Ion Channel Center, 2011)
# About 3,600 (1.2%) of roughly 310,000 compounds were called active.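 How the source made its calls: active means ratio plate-corrected score three or more library SD toward inhibition, starting fluorescence score within five deviations; inactive means the rest.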 The entries come from a sample that favours actives as a whole.
# Target: Anoctamin-1 (Mus musculus) (UniProt Q8BHY3)
# Assay: TMEM16A chloride channel inhibitors, primary screen, cell-based, HTS (AID 588511);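 on normalized B-score (activity score, 25-100; higher = stronger inhibition): score derived from kinetic fluorescence span divided by baseline fluorescence per well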
# Conditions: HEK293 TMEM16A/YFP iodide influx fluorescence, ionomycin; at 10 µM
# Chain of Anoctamin-1 (Mus musculus) (Q8BHY3 whole entry, looked up): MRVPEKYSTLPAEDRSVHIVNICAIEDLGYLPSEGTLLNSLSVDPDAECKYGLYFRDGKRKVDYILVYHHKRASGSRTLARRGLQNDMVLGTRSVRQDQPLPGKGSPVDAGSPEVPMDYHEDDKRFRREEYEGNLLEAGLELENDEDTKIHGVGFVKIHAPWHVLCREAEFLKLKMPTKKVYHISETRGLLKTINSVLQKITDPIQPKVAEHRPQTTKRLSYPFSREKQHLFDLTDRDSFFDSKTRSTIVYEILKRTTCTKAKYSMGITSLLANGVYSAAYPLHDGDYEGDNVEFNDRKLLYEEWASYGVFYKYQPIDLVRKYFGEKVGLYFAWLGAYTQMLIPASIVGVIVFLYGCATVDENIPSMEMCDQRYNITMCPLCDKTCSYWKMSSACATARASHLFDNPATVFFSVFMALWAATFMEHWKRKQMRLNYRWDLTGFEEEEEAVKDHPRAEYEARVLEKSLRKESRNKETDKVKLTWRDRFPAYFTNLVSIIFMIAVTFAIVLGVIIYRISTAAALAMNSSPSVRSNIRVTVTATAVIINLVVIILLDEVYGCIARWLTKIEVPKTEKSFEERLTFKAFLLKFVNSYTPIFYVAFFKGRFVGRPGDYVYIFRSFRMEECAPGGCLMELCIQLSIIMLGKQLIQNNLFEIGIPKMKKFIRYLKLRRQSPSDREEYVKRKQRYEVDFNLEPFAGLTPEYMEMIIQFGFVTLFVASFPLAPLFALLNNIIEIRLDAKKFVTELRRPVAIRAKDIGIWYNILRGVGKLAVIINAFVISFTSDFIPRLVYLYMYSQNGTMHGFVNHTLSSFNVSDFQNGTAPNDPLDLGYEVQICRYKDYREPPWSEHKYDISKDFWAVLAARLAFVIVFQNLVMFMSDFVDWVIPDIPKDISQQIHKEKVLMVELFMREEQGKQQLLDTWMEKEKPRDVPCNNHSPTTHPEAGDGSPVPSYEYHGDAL
row,SMILES,"normalized B-score (activity score, 25-100; higher = stronger inhibition)"
1,CC(=O)c1cccc(NC(=O)N2CCCC2C(=O)NCCC(C)C)c1 (centres undefined),25 (active)
2,O=C(N/N=C/c1cccc(OCc2ccccc2)c1)c1ccc(Br)o1,inactive
3,Cc1ccc(-c2noc(CSc3nnnn3-c3ccccc3)n2)cc1,100 (active)
4,CCNC(=O)c1ccc(OCC(=O)Nc2ccc(F)cc2)c(OC)c1,inactive
5,COCc1c(C(=O)OCc2c(C)noc2C)oc2ccccc12,inactive
6,Cc1csc(NC(=S)Nc2cccc(Cl)c2)n1,inactive
7,Cn1nnnc1NCc1ccc(Cl)c(Cl)c1,inactive
8,CCOC(=O)Cc1csc(NC(=O)CSc2nnc(-c3cccnc3)n2Cc2ccco2)n1,100 (active)
9,CN(Cc1ccccc1)C(=O)COc1ccccc1,inactive
10,COc1ccccc1C(=O)Nc1ccccc1C(=O)Nc1ccccc1,inactive
11,COc1ccc([C@H]2[C@H](C(C)=O)N3N=Cc4ccccc4C3C23C(=O)OC(C)(C)OC3=O)cc1 (some centres undefined),inactive
12,CS(=O)(=O)N(CC(=O)N1CCN(c2cccc(Cl)c2)CC1)c1ccccc1,inactive
13,O=C(NC(=S)Nc1ccc(Cl)c(C(=O)O)c1)c1cncc(Br)c1,inactive
14,COc1cc(NC(=O)C2=CC(c3ccc(C)cc3)=NS(=O)(=O)N2C)cc(OC)c1OC,inactive
15,Cc1ccc(Cc2nnc(SCC(=O)Nc3ccc(C)cc3C)[nH]c2=O)cc1,inactive
16,Cc1c(C(=O)Nc2ccccn2)oc2ccc(Br)cc12,inactive
17,Cc1oc2c(F)c(F)c(F)c(F)c2c1S(=O)(=O)Nc1cccc(C(F)(F)F)c1,100 (active)
18,CSc1nsc(NC(=O)Nc2ccccc2)n1,100 (active)
19,CCCCCCCCCCOC(=O)Cn1c(COc2ccc(C)cc2)[n+](C)c2ccccc21,25 (active)
20,CCCCn1c(SCC(=O)N2CCC(C(=O)OCC)CC2)nc2cc(S(N)(=O)=O)ccc21,inactive
21,CC1=C/C(=N\OS(=O)(=O)c2ccccc2)C=CC1=O,25 (active)
22,CSc1cccc(NC(=S)N(Cc2ccccc2)Cc2ccccn2)c1,inactive
23,Cc1nn(CC(=O)Nc2ccc(F)cc2)c(=O)c2ccccc12,inactive
24,O=C(Cn1cnc2ccccc2c1=O)Nc1cccc(S(=O)(=O)N2CCCCC2)c1,inactive
25,CCOC(=O)C1=C(CN2CCCCCC2)NC(=O)NC1c1cccc([N+](=O)[O-])c1 (centres undefined),inactive

row,SMILES,"normalized B-score (activity score, 25-100; higher = stronger inhibition)"
1,CCc1cc2c(NC3CCCC3)ncnc2s1,inactive
2,CC(=O)c1cc(CN2CCC(C(=O)Nc3cccc(-c4cscn4)c3)CC2)cs1,25 (active)
3,CN(c1cccc(NC(=O)c2ccc(CN3CCc4ccccc4C3)cc2)c1)S(C)(=O)=O,25 (active)
4,CCN1CCN(C(=O)C2CCN(S(=O)(=O)c3cc(Cl)ccc3Cl)CC2)CC1,inactive
5,O=C(N[C@@H](Cc1ccccc1)C(=O)OCc1ccccc1)c1nc[nH]c1C(=O)N[C@@H](Cc1ccccc1)C(=O)OCc1ccccc1,inactive
6,Cn1c(SCc2ccc(F)cc2)nnc1-c1ccncc1,inactive
7,CC(=O)c1c(C)[nH]c(C(=O)COC(=O)c2cccc(S(=O)(=O)N(C)c3ccccc3)c2)c1C,100 (active)
8,Cc1ccc(SCC(=O)c2cc(C)c(OC(=S)N(C)C)c(C)c2)cc1,100 (active)
9,CCn1c(C)nc2c1C(=O)c1ccccc1C2=O,inactive
10,Cc1cc(C)cc(NS(=O)(=O)c2ccc(F)cc2)c1,inactive
11,CC1(C)CC(N2CCN(C(c3ccccc3)c3ccccc3)CC2)=CC(=[N+]2CCCCC2)C1,100 (active)
12,CCOc1ccc(CN2CCN(Cc3c[nH]c4ccccc34)CC2)cc1,inactive
13,CCOc1ccc(NC(=O)CCCCCN2C(=O)[C@@H]3Cc4ccccc4CN3C2=O)cc1,inactive
14,COc1cc2sc(C)nc2cc1C,inactive
15,Cn1c(=O)cc(OCCCC(=O)N2CCN(Cc3ccc4c(c3)OCO4)CC2)c2ccccc21,inactive
16,COc1ccc(OC)c(NC(=O)CN(C)CCOc2ccc(Br)cc2)c1,inactive
17,COc1ccccc1NC(=O)CCCc1c[nH]c2ccccc12,inactive
18,CCCOc1cccc(C(=O)NCCCNC(=O)c2cccnc2)c1,inactive
19,Cc1cc(C(=O)NC2CCCc3c2cnn3-c2cccc(C)c2C)c(C)o1 (centres undefined),inactive
20,FC(F)(F)c1cccc(NC(=S)Nc2cccc(Cl)c2)c1,100 (active)
21,O=C(C1CCCO1)N1CCN(S(=O)(=O)c2ccc(Br)cc2)CC1 (centres undefined),inactive
22,N#CCSc1nc2c(c(=O)n1Cc1ccccc1)C1(CCCC1)Cc1ccccc1-2,inactive
23,CCOC(=O)C1CCN(c2ncnc3c2oc2ccc(Br)cc23)CC1,100 (active)
24,COC(c1ccccc1)(c1ccccc1)C(Oc1nc(C)cc(C)n1)C(=O)O (centres undefined),inactive
25,CC(=O)c1ccccc1OCc1ccc(C(=O)c2ccccc2)cc1,25 (active)

row,SMILES,"normalized B-score (activity score, 25-100; higher = stronger inhibition)"
1,COc1ccc(/C=C2\SC(=O)N(CCC(=O)NCCCn3ccnc3)C2=O)cc1,inactive
2,O=C(NCCS(=O)(=O)c1ccc(Br)cc1)c1ccccc1Cl,inactive
3,Cc1ccc(OCc2nc3ccccc3n2C)cc1,inactive
4,O=C(CSc1ncn[nH]1)Nc1nc(-c2cccc([N+](=O)[O-])c2)cs1,inactive
5,C#CCOCCOCCOCCNc1nc(N2CCN(C(=O)CCCCCCCCCCNC(=O)[C@H]([C@@H](C)CC)n3cc(CCCCN=C(N)N)nn3)CC2)nc(N2CCN(C(=O)CCCCCCCCCCNC(=O)[C@H](CO)n3cc(CCCSC)nn3)CC2)n1,inactive
6,CC(NC(=O)CN1CCN(Cc2ccc(Cl)cc2)C1=O)c1ccc2c(c1)OCCO2 (centres undefined),inactive
7,CCC(=O)c1ccc(OCC(=O)Nc2ccc3nc(C)sc3c2)cc1,inactive
8,O=C(NCCc1ccccc1)c1ccc2c(c1)N(Cc1ccccc1)CCS2,inactive
9,CC(=O)NCCc1nc2cc(NC(=O)c3ccccc3)ccc2n1C,inactive
10,O=C(O)C1=NN(c2c(F)c(F)cc(F)c2F)C(=O)CC1,inactive
11,COC(=O)Cc1ccc(N(Cc2ccccc2F)S(=O)(=O)c2ccc(Br)cc2)cc1,inactive
12,Cc1nc(SC(C)C)[nH]c(=O)c1Cc1ccccc1,inactive
13,Cc1cccc(C)c1NC(=O)c1ccc(CN2CCc3ccccc3C2)cc1,inactive
14,Cc1nc(C)c(-c2csc(NCCc3ccccc3)n2)s1,100 (active)
15,CC(=O)Nc1ccc(NC(=O)CSc2nnnn2-c2ccccc2F)cc1,inactive
16,CSCc1ccc(C(=O)Nc2cc(C)cc(C)c2)cc1,inactive
17,O=C(CCS(=O)(=O)c1ccc2c(c1)NC(=O)CS2)NCc1ccccc1Cl,inactive
18,COc1ccc(/C=C(\C#N)c2c[nH]c3ccccc23)cc1,inactive
19,O=C(NC(=S)Nc1ccccc1C(=O)O)c1ccc(-c2ccc(Br)cc2)o1,100 (active)
20,Cc1cnc(C)c(N2CCN(C(=O)C3CCC(=O)N(CCc4cccc(F)c4)C3)CC2)n1 (centres undefined),inactive
21,CC1=NN(c2ccccc2)C(=O)C1C(=O)c1ccc([N+](=O)[O-])cc1 (centres undefined),inactive
22,CC(C)Cn1cnc2c1c(=O)n(CC(=O)NN)c(=O)n2Cc1ccccc1,inactive
23,O=C(Cc1cccs1)NCc1cccc(C(F)(F)F)c1,inactive
24,CCOC(=O)C1=C(c2ccc(OC)cc2)C(=O)c2ccccc2C1=O,inactive
25,CC(C)Oc1ccc(/C=C(\NC(=O)/C=C/c2ccco2)C(=O)NCCc2nc3ccccc3[nH]2)cc1,inactive

row,SMILES,"normalized B-score (activity score, 25-100; higher = stronger inhibition)"
1,COC(=O)c1c(C)c(C)nc(N)c1C#N,inactive
2,Cc1cccc2c1cnn2C(=O)CCC(=O)NC1CCCCC1,inactive
3,CN(CC(=O)NCCc1ccccc1)S(=O)(=O)c1cnc[nH]1,inactive
4,COc1ccc(-n2ncc3c2CC(C)(C)CC3NC(=O)CCc2c(C)nn(C)c2C)cc1 (centres undefined),inactive
5,CCCc1nc(SCC(=O)N2CCCC2)c2c(=O)n(C)c(=O)n(C)c2n1,inactive
6,Cc1cc(C)c(S(=O)(=O)c2cc(F)ccc2C)c(=O)[nH]1,inactive
7,CCOC(=O)Cc1c(C)nc2c(C#N)c(C)nn2c1C,inactive
8,Cc1cc(F)ccc1N1CCC(N2CCN(C)C(CCO)C2)CC1 (centres undefined),inactive
9,O=C1CCC(=O)N(O)CCCCCNC(=O)CCC(=O)N(O)CCCCCNC(=O)CCC(=O)N(O)CCCCCN1,inactive
10,COC(=O)CSc1nc2c(c(C3CC=CCC3)c1C#N)CCC2 (centres undefined),inactive
11,O=S(=O)(ON(c1ccccc1)S(=O)(=O)c1ccccc1)c1ccccc1,inactive
12,Cc1ccc(S(=O)(=O)NC(=O)Nc2nc(-c3ccc(F)c(F)c3)cs2)cc1,inactive
13,CCNC(=O)NNC(=O)C1CC(c2cccs2)=NO1 (centres undefined),inactive
14,Cc1ccc(F)cc1NC(=O)Cc1nn(C)c(=O)c2ccccc12,100 (active)
15,Cn1ccnc1-c1nnn(-c2ccc(F)cc2)n1,inactive
16,COc1cccc(-n2c(=O)c3c(C)c(C(=O)N(C)C)sc3n(CC(=O)NCCc3ccc(OC)c(OC)c3)c2=O)c1,inactive
17,CSCCC(NS(=O)(=O)c1ccc(C)cc1)C(=O)N1CCCC1 (centres undefined),inactive
18,Cn1cnc(C(F)(F)F)c1-c1ccc([N+](=O)[O-])cc1,inactive
19,COc1cccc(OC)c1C(=O)Nc1c(C(=O)N2CCN(c3ccccn3)CC2)oc2ccccc12,inactive
20,Cc1ccccc1S(=O)(=O)N1[C@@H](c2cccc(Cl)c2)C(C(=O)O)=CC[C@H]1c1ccc(Cl)cc1,100 (active)
21,COc1ccc(NC(=O)C2COc3ccccc3O2)cc1 (centres undefined),inactive
22,COc1ccc(S(=O)(=O)N2CCCCCC2)cc1C(=O)N(C)Cc1cccc(OC)c1OC,inactive
23,COc1ccc(C(=O)NC2CCCc3c2cnn3-c2cccc(C)c2C)c(OC)n1 (centres undefined),100 (active)
24,COc1cc(Cl)c(C)cc1NC(=O)CSc1nnc(-c2cccnc2)n1Cc1ccco1,inactive
